Each structure is given as a SMILES string. Records with an inconclusive call do not appear. Entries that show only a call come without a potency. Calls of active or inactive are those of the source. Calls come from the whole dose curve.

A short description of this assay: p53 small molecule agonists, cell-based qHTS assay with human liver microsomes (AID 1963577).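 Note: p53 response element beta-lactamase reporter cells with liver microsomes plus NADPH.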 Particulars: HCT-116 p53RE-bla with human liver microsomes, ratio, 16 h; series mostly up to 66 µM. The procedure, abridged:
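Reporter activation was measured by LiveBLAzer fluorescence intensity in p53RE-bla cells, which had been exposed to compounds for 16 h at 37 C alongside 0.5 mg/mL human liver microsomes and 0.5 mg/mL NADPH (final concentrations).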
On the technique in general: qHTS replaces the single test concentration by a dilution series.

Regarding `CC1=Nc2ccccc2C1(C)C`, the Potency entry is “inactive”. For `O=C(Nc1ccc(Cl)c(Cl)c1)c1cc(Cl)cc(Cl)c1O`, the Potency result is “inactive”. Regarding `O=C(O)CCCCCCCCCC(=O)O`, the Potency result was “inactive”. In the case of `CCCCCCCCCCCCCCC[C@H](O)[C@@H](N)CO`, the Potency result is “inactive”. With `O=C(OCCc1ccccc1)c1ccccc1` the entry was “inactive”.
